Test results as given in PubChem BioAssay AID1159580 (chemical genetic matrix, 2015).
The campaign covered roughly 5,500 compounds. About 2,000 (36%) were called active. Another 18% or so got no clear call; they are omitted. No stated cut-off is given here; in the data, active means normalized growth mostly below about 0.91 (no sharp cut-off); inconclusive means no clear call, values can overlap the other calls; inactive means mostly above about 0.92. This is one part of the list.

Assay: chemical genetic growth profiling, strain panel (AID 1159580);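 further: tested at 20 µM; growth read once vehicle control cultures reached saturation at 30 °C; 1 = growth at the plate median or of vehicle wells; lower values mean less growth of the strain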
Details: S. cerevisiae deletion strains, growth OD

Measured: normalized growth

O=C1CSC(=Nc2cc(Cl)cc(Cl)c2)N1Cc1cccnc1
inactive: locus YAR019C, strain CDC15, active compounds read low 0.997 | locus YBL105C, strain PKC1, active compounds read low 0.989 | locus YBR135W, strain CKS1, active compounds read low 0.995 | locus YBR136W, strain MEC1, active compounds read low 0.986 | locus YBR160W, strain CDC28, active compounds read low 0.992 | locus YDL017W, strain CDC7, active compounds read low 0.991 | locus YDL028C, strain MPS1, active compounds read low 0.994 | locus YDL101C, strain DUN1, active compounds read low 0.988 | locus YDL108W, strain KIN28, active compounds read low 0.97 | locus YDL132W, strain cdc53, active compounds read low 0.997 | locus YDL214C, strain PRR2, active compounds read low 0.924 | locus YDR052C, strain DBF4, active compounds read low 0.995 | locus YDR054C, strain cdc34, active compounds read low 0.983 | locus YDR226W, strain ADK1, active compounds read low 0.996 | locus YDR477W, strain SNF1, active compounds read low 0.947 | locus YER123W, strain YCK3, active compounds read low 0.887 | locus YER133W, strain GLC7, active compounds read low 0.927 | locus YFL009W, strain cdc4, active compounds read low 0.986 | locus YFL029C, strain CAK1, active compounds read low 0.994 | locus YFR003C, strain YPI1, active compounds read low 0.991 | locus YFR019W, strain FAB1, active compounds read low 0.944 | locus YFR028C, strain CDC14, active compounds read low 0.994 | locus YGR040W, strain KSS1, active compounds read low 0.937 | locus YGR052W, strain FMP48, active compounds read low 1.03 | locus YGR092W, strain DBF2, active compounds read low 0.947 | locus YHR030C, strain SLT2, active compounds read low 1.14 | locus YHR079C, strain IRE1, active compounds read low 1.05 | locus YHR082C, strain KSP1, active compounds read low 1.01 | locus YHR205W, strain SCH9, active compounds read low 0.958 | locus YIL147C, strain SLN1, active compounds read low 0.986 | locus YJL095W, strain BCK1, active compounds read low 1.03 | locus YJL128C, strain PBS2, active compounds read low 0.974 | locus YJL157C, strain FAR1, active compounds read low 0.931 | locus YJR016C, strain ILV3, active compounds read low 0.996 | locus YJR066W, strain TOR1 (second series), active compounds read low 0.912 | locus YJR066W, strain TOR1, active compounds read low 1.02 | locus YKL048C, strain ELM1, active compounds read low 0.974 | locus YKL067W, strain YNK1, active compounds read low 0.948 | locus YKL101W, strain HSL1, active compounds read low 0.958 | locus YKL193C, strain SDS22, active compounds read low 0.999 | locus YKL203C, strain TOR2, active compounds read low 1.02 | locus YLR113W, strain HOG1, active compounds read low 0.968 | locus YLR133W, strain CKI1, active compounds read low 0.955 | locus YLR403W, strain SFP1, active compounds read low 0.957 | locus YML070W, strain DAK1, active compounds read low 0.918 | locus YMR001C, strain CDC5, active compounds read low 0.996 | locus YMR205C, strain PFK2 (second series), active compounds read low 0.938 | locus YMR277W, strain FCP1, active compounds read low 0.996 | locus YNL006W, strain LST8, active compounds read low 0.994 | locus YNL020C, strain ARK1, active compounds read low 0.945 | locus YNL161W, strain CBK1, active compounds read low 0.996 | locus YNL183C, strain NPR1, active compounds read low 1.03 | locus YNL207W, strain RIO2, active compounds read low 0.993 | locus YNL222W, strain SSU72, active compounds read low 1 | locus YNL307C, strain MCK1 (second series), active compounds read low 0.952 | locus YOL078W, strain AVO1, active compounds read low 0.998 | locus YOL136C, strain PFK27, active compounds read low 0.927 | locus YOR061W, strain CKA2, active compounds read low 0.927 | locus YOR119C, strain RIO1, active compounds read low 0.981 | locus YOR231W, strain MKK1, active compounds read low 1.02 | locus YOR329C, strain SCD5, active compounds read low 0.994 | locus YPL031C, strain PHO85, active compounds read low 0.949 | locus YPL153C, strain RAD53, active compounds read low 0.923 | locus YPL204W, strain HRR25, active compounds read low 0.944 | locus YPL209C, strain IPL1, active compounds read low 0.991 | locus YPL256C, strain CLN2, active compounds read low 1.04 | locus YPR025C, strain CCL1, active compounds read low 0.992 | locus YPR106W, strain ISR1, active compounds read low 0.998 | locus YPR111W, strain DBF20, active compounds read low 0.99 | strain NNK1, active compounds read low 0.991 | strain TSCII, active compounds read low 0.997
